Measurements as given in PubChem BioAssay (NCATS).
Records with an inconclusive call do not appear. Unmarked numbers belong to inactive results. Activity calls are given as the source filed them. The call rests on the fitted dose curve; in most records, active means well fitted curve in the direction sought with a large enough effect; inconclusive means small, poorly fitted or top-dose-only effect, or another doubt; inactive means no such curve, though single readings can be large; an effect the other way counts as inactive or inconclusive.

How the values were obtained:
[1] = system: Zika virus NS2B-NS3 protease; assay: Primary screen GU AMC qHTS for Zika virus inhibitors (AID 1347154);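 further: 0% = no-inhibitor control and -100% = no-enzyme control; nearly all actives have a fitted effect of over 70% in size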
Summary of the method: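 Unlinked Zika NS2B hydrophilic domain–NS3 protease complex at 25 nM in 10 mM Tris-HCl pH 8.0, 0.01% Tween 20, with an AMC peptide substrate. Fluorescence change (340/450 nm) over 15 min at room temperature, normalized to controls, fitted to 4-parameter Hill.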

[2] = target: Lysine-specific demethylase 5B (Homo sapiens) (UniProt Q9UGL1); assay: Optimization screen for KDM5B Histone Demethylases FDH coupled qHTS against the LOPAC library (AID 1347166); details: KDM5B demethylation, FDH-coupled NADH fluorescence (FDH is formaldehyde dehydrogenase); at 57.5 µM (top of the series); further: 0% is about no effect
Chain of Lysine-specific demethylase 5B (Homo sapiens) (Q9UGL1 whole entry, looked up): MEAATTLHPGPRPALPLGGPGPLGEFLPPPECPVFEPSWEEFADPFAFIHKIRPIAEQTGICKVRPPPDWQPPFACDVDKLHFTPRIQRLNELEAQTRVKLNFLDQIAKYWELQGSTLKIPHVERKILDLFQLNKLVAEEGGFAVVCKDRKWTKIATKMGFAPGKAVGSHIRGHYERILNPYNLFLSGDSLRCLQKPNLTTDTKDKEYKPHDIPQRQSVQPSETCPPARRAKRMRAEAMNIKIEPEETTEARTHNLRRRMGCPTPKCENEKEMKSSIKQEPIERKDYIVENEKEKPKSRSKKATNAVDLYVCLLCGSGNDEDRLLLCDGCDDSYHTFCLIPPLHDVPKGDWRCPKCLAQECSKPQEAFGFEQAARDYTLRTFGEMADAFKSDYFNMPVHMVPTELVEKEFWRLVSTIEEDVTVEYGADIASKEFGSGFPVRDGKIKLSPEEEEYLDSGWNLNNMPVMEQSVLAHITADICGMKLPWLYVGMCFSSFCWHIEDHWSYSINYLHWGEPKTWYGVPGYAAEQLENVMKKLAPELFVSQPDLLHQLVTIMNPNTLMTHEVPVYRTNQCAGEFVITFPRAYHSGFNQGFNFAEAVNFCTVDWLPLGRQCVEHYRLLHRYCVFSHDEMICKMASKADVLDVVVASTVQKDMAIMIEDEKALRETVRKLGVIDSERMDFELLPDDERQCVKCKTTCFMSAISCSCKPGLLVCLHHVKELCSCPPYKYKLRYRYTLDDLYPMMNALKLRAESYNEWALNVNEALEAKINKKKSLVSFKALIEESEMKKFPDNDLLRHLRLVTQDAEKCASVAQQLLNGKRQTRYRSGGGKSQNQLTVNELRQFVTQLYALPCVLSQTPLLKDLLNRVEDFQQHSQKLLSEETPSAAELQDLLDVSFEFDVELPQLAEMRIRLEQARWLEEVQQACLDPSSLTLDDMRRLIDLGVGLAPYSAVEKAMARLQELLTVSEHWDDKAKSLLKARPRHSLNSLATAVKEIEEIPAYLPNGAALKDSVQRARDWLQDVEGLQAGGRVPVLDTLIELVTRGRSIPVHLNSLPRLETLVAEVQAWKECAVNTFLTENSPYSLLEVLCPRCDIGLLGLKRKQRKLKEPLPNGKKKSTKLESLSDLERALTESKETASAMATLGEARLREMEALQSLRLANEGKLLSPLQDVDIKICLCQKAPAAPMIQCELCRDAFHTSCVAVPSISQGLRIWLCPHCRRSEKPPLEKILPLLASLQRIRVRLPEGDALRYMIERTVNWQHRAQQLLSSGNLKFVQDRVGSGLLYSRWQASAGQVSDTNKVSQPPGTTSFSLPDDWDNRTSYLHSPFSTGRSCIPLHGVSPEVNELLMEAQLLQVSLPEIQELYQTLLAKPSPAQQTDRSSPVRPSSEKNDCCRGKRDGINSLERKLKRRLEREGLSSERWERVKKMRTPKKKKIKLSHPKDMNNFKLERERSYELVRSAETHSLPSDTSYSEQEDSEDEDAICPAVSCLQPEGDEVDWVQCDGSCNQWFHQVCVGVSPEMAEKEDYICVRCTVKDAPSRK
Summary of the method: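 KDM5BDeltaAP (200nM final) in 50mM HEPES pH 7.5, 0.01% Tween-20 was preincubated with compound for 10 min at room temperature. A substrate mix of 12.5uM H3K4Me3, 25uM a-ketoglutarate, ascorbate, Fe2+, NAD+ and formaldehyde dehydrogenase was then added. NADH fluorescence (340/450 nm) was read initially and after 30 min.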

[3] = system: Zika virus NS2B-NS3 protease (linked construct); assay: Primary screen NINDS Rhodamine qHTS for Zika virus inhibitors (AID 1347160); further: on the % scale 0 is the no-effect control and ±100 the full control effect; nearly all actives have a fitted effect of over 55% in size
Summary of the method: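 Enzyme (25 nM, linked NS2B-NS3) was preincubated 15 min with compound in 10 mM Tris-HCl pH 8.0, 0.01% Tween 20. Rhodamine110 substrate (1.5 microM) was then added and fluorescence read at start and after 15 min.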

[4] = system: Zika virus NS2B-NS3 protease (linked construct); assay: 384 well plate NINDS Rhodamine confirmatory qHTS for Zika virus inhibitors (AID 1347164); further: potency means the concentration at half of the fitted maximal effect; nearly all actives have a fitted effect of over 65% in size
Summary of the method: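 Cleavage of Ac-LKRR-Rhodamine 110 (10 microM final) by linked protease (final 5, 30 or 60 nM) was followed as fluorescence at 485/538 nm after 25 min, room temperature, dark. Compounds preincubated ~15 min.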

[5] = Vero cells viability qHTS for Zika virus inhibitors (AID 1347167); further: on the % scale 0 is the no-effect control and ±100 the full control effect
Summary of the method: (§1)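 qHTS titration; 24-48 h compound exposure, 37 degrees C/5% CO2; DMEM, 4% FBS; CellTiter Glo ATP luminescence.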

[6] = HepG2 cells viability qHTS for Zika virus inhibitors (AID 1347168); further: on the % scale 0 is the no-effect control and ±100 the full control effect
Summary of the method: as §1

[7] = Confirmatory screen NINDS Rhodamine qHTS for Zika virus inhibitors (AID 1347161); further: nearly all actives have a fitted effect of over 60% in size; further: potency means the concentration at half of the fitted maximal effect
Summary of the method: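 Rhodamine110-peptide cleavage (1.5 µM substrate) by 25 nM linked NS2B-NS3 enzyme at pH 8.0 (Tris, Tween 20), after 15 min RT preincubation with compounds; 15-min fluorescence change normalized to controls and Hill-fitted.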

## NC1C=CC=C(C(=O)O)C1 (stereo not drawn)
[1]
  Potency: inactive
[2]
  activity, negative = inhibition: -9.6%

## NCCCCN=C(N)N
[1]
  Potency: inactive
[2]
  activity, negative = inhibition: -1.42%

## OC1(c2ccc(Cl)cc2)CCN(Cc2c[nH]c3ccccc23)CC1
[1]
  Potency: inactive
[2]
  activity, negative = inhibition: -0.728%

## O=C(OCCN1CCOCC1)C1(c2ccccc2)CCCCC1
[1]
  Potency: inactive
[2]
  activity, negative = inhibition: -17.1%

## Cn1cc(C(=O)OCC2CCN(CCNS(C)(=O)=O)CC2)c2ccccc21
[1]
  Potency: inactive
[2]
  activity, negative = inhibition: -6.85%

## N[C@H](C(=O)O)[C@H]1C[C@@H]1C(=O)O
[1]
  Potency: inactive
[2]
  activity, negative = inhibition: -7.37%

## NCCS(=O)O
[1]
  Potency: inactive
[2]
  activity, negative = inhibition: -4.01%

## NCCCNCCCCNCCCN
[1]
  Potency: inactive
[2]
  activity, negative = inhibition: -4.41%

## O=C1Cc2c([nH]c3ccc(Br)cc23)-c2ccccc2N1
[1]
  Potency: inactive
[2]
  activity, negative = inhibition: -26.8%

## CC[C@H](NC(=O)c1c(C)c(-c2ccccc2)nc2ccccc12)c1ccccc1
[1]
  Potency: inactive
[2]
  activity, negative = inhibition: -4.22%

## CCN(CC)CCOC(=O)c1cc(Cl)c(N)cc1OC
[1]
  Potency: inactive
[2]
  activity, negative = inhibition: -9.27%

## O=C(O)C1=CCNCC1
[1]
  Potency: inactive
[2]
  activity, negative = inhibition: -12.8%

## Nc1ccc(CCNc2ncnc3c2ncn3C2OC(CO)C(O)C2O)cc1 (stereo not drawn)
[1]
  Potency: inactive
[2]
  activity, negative = inhibition: -7.72%

## CCCCOc1cc(CC2CNC(=O)N2)ccc1OC (stereo not drawn)
[1]
  Potency: inactive
[2]
  activity, negative = inhibition: -3.5%

## Cn1c(=O)[nH]c2ncn(C)c2c1=O
[1]
  Potency: inactive
[2]
  activity, negative = inhibition: -3.98%

## N[C@@H](CS(=O)O)C(=O)O
[1]
  Potency: inactive
[2]
  activity, negative = inhibition: -4.61%

## CSC(=N)N
[1]
  Potency: inactive
[2]
  activity, negative = inhibition: -3.96%

## CCSC(=N)N
[1]
  Potency: inactive
[2]
  activity, negative = inhibition: -5.42%

## COc1cc(C(O)C(=O)O)ccc1O (stereo not drawn)
[1]
  Potency: inactive
[2]
  activity, negative = inhibition: -6.83%

## O=C(O)Cc1c[nH]c2ccc(O)cc12
[3]
  outcome: inactive

## COc1cc([C@@H]2c3cc4c(cc3[C@H](O)C3COC(=O)[C@@H]32)OCO4)cc(OC)c1OC (stereo partly drawn)
[2]
  activity, negative = inhibition: -3%

## CC(=O)[C@H]1CCC2C3CC=C4C[C@@H](OS(=O)(=O)O)CC[C@]4(C)C3CC[C@@]21C (stereo partly drawn)
[2]
  activity, negative = inhibition: 0.452%

## CC(=O)/C(C)=N/O
[2]
  activity, negative = inhibition: -0.876%

## CSC(N)=NCCC[C@H](N)C(=O)O
[2]
  activity, negative = inhibition: -3.11%

## O=c1[nH]c2cc(Cl)ccc2c(O)c1-c1ccc(Oc2ccccc2)cc1
[2]
  activity, negative = inhibition: -28.1%

## C=C(C)C1CC=C(C(=O)O)CC1 (stereo not drawn)
[2]
  activity, negative = inhibition: 1.54%

## O=C(O)/C=C/c1cnc[nH]1
[2]
  activity, negative = inhibition: -28.2%

## c1ccc(CN2CCC3(CCCc4ccccc43)CC2)cc1
[2]
  activity, negative = inhibition: -0.246%

## NCCC1CCCC(CCN)N1 (stereo not drawn)
[2]
  activity, negative = inhibition: -5.63%

## C=CCN1CCc2c(cc(O)c(O)c2Br)[C@@H](c2ccccc2)C1
[4]
  Potency: 8.91 µM (active)
[5]
  Potency: inactive
[6]
  outcome: inactive

## Nc1ncnc2c1nc(Sc1ccc(Cl)cc1)n2[C@H]1OC2COP(=O)(O)O[C@@H]2C1O (stereo partly drawn)
[2]
  activity, negative = inhibition: -0.0945%

## N[C@@H](CCC(=O)N[C@H](CSN=O)C(=O)NCC(=O)O)C(=O)O
[2]
  activity, negative = inhibition: -9.68%

## c1ccc2c(c1)CCC[C@H]2Nc1nc2ccccc2[nH]1
[2]
  activity, negative = inhibition: -7.62%

## N[C@H]1CONC1=O
[2]
  activity, negative = inhibition: -4.96%

## COc1cccc(OC)c1OCCNCC1CSc2ccccc2O1 (stereo not drawn)
[2]
  activity, negative = inhibition: -14.1%

## NC1(C(=O)O)CCCCC1
[2]
  activity, negative = inhibition: -8.23%

## COc1cc2c(CCNC(C)=O)c[nH]c2cc1O
[7]
  Potency: inactive
[5]
  Potency: inactive
[6]
  outcome: inactive

## NC1CONC1=O (stereo not drawn)
[2]
  activity, negative = inhibition: -3.54%

## O[Si](CCCN1CCCCC1)(c1ccc(F)cc1)C1CCCCC1 (stereo not drawn)
[2]
  activity, negative = inhibition: -4.4%

## NC(=O)c1cc[n+](CC2=C(C(=O)O)N3C(=O)[C@@H](NC(=O)[C@@H](c4ccccc4)S(=O)(=O)[O-])[C@H]3SC2)cc1
[2]
  activity, negative = inhibition: -15.3%

## C#CC(N)CCC(=O)O (stereo not drawn)
[2]
  activity, negative = inhibition: -0.625%

## N[C@H](C(=O)O)[C@H](Cc1ccccc1)C(=O)O
[2]
  activity, negative = inhibition: -9.48%

## CCCOC(=O)c1c(-c2ccccc2)nc(CC)c(C(=O)SCC)c1CCC
[2]
  activity, negative = inhibition: -14.4%

## C[N+](C)(C)CC=O
[2]
  activity, negative = inhibition: -0.629%

## CC(=O)SC1CC2=CC(=O)CC[C@]2(C)C2CC[C@@]3(C)C(CC[C@@]34CCC(=O)O4)C12 (stereo partly drawn)
[2]
  activity, negative = inhibition: 0.621%

## NC(N)=N[C@@H](CCC(=O)O)C(=O)O
[2]
  activity, negative = inhibition: -1.71%

## CCCC[C@@]1(C2CCCC2)Cc2cc(OCC(=O)O)c(Cl)c(Cl)c2C1=O
[7]
  Potency: 7.82 µM (active)
[2]
  activity, negative = inhibition: -4.31%
[5]
  Potency: inactive
[6]
  outcome: inactive

## CC#CCOC(=O)c1c(C)nc2sc3c(c2c1N)CCC(O)C3 (stereo not drawn)
[2]
  activity, negative = inhibition: -10.9%

## CC(=O)C(C)=O
[2]
  activity, negative = inhibition: -10.5%

## N=S(=O)(O)Cc1noc2ccccc12
[2]
  activity, negative = inhibition: 3.62%

## Nc1ccc2c3c(cccc13)C(=O)NC2=O
[2]
  activity, negative = inhibition: -16.6%

## O=C(O)CCC(=O)N1CCCC1C(=O)O (stereo not drawn)
[2]
  activity, negative = inhibition: -3.62%

## Oc1ccc(/C=C/c2ccc(/C=C/c3ccc(O)cc3)c(Br)c2)cc1
[2]
  activity, negative = inhibition: 662%

## Cn1cc(C(F)(F)F)nc1-c1ccc(OCC(O)CNCCOc2ccc(O)c(C(N)=O)c2)cc1 (stereo not drawn)
[7]
  Potency: inactive
[2]
  activity, negative = inhibition: -27.4%
[5]
  Potency: inactive
[6]
  outcome: inactive

## CC1=C(C(=O)O)N2C(=O)[C@@H](NC(=O)C(N)C3=CCC=CC3)[C@H]2SC1 (stereo partly drawn)
[2]
  activity, negative = inhibition: -22.8%

## N#CC(C#N)=C(N)/C(C#N)=C/c1ccc(O)cc1
[2]
  activity, negative = inhibition: -9.24%

## Nc1ccc(-c2ccc3ccccc3n2)cc1
[7]
  Potency: inactive
[5]
  Potency: inactive
[6]
  outcome: inactive
